Screens from PubChem.
Compounds with a hit are over-represented: about 4.2% of the library has one in this group of screens.
MCF10A rereplic – induces DNA re-replication in MCF 10a normal breast cells; MCF 10A DNA re-replication, Hoechst nuclear intensity, 48 h; Potency, µM (titrated, usually from 46.1 µM), hits mostly activators; 350,000 tested, 2.9% active; AID 624296; note: nearly all actives have a fitted effect of over 50% in size
SW480 rereplic – induces DNA re-replication in SW480 colon adenocarcinoma cells | SW480 DNA re-replication, Hoechst DNA content imaging, 48 h | Potency, µM (titrated, usually from 46.1 µM), most hits filed as activators | 340,000 tested, 1.8% active | AID 624297; note: nearly all actives have a fitted effect of over 55% in size
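Image-based read-out: total Hoechst fluorescence of nuclei (405 nm excitation, 500-530 nm emission), with hits raising the fraction of high-intensity nuclei. SW480 colon cells incubated 48 hr with compounds at 37 C.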
Mito fusion act – inhibitors of mitochondrial division or activators of mitochondrial fusion; S. cerevisiae fusion-defective mutant growth rescue, CellTiterGlo 48 h; Potency, µM (series often up to 46.1 µM), usual class: activators; 320,000 tested, 0.23% active; AID 485298; note: nearly all actives have a fitted effect of over 45% in size
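Yeast fusion mutant, YPEG (non-fermentable carbon), compound, 48 h at 37C non-permissive; CellTiterGlo added, 10 min RT, luminescence read. Rescued growth = division inhibition.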
A-T KAP1 phos – potential ataxia-telangiectasia treatments restoring KAP-1 phosphorylation; AID 485349; 320,000 tested, 0.19% active; F2112 A-T fibroblasts, KAP-1 phosphorylation AlphaLISA; neocarzinostatin DNA damage 30 min before lysis; Potency, µM (highest dose often 57.5 µM), usual class: activators; note: nearly all actives have a fitted effect of over 45% in size
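hTERT-immortalized A-T patient fibroblasts (F2112), 500 cells/well in OPTI-MEM, 1% FBS, got compounds for 60 min, then NCS for 30 min at 37C. Lysates were then assayed for phospho-KAP-1 by AlphaLISA (anti-pKAP1 donor, anti-KAP1 acceptor beads), 6 hr at 25C.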
a7 integrin act – integrin-mediated muscular dystrophy alleviation activation | alpha7betagal myoblasts, beta-gal FDG fluorescence, 48 h | 350,000 tested, 0.064% active | AID 624291 | Potency, µM (titrated, usually from 38.3 µM), hits mostly activators; note: nearly all actives have a fitted effect of over 60% in size
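Alpha7betagal+/- myoblasts (passage 13) were plated 16-24 hr, then exposed to compounds (1:260 dilution of DMSO stock) for 48 hours at 37C. After MPER lysis, β-galactosidase reporter activity was read as FDG fluorescence (ex 480/em 540) after 30 minutes.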
A number is an active result; - = inactive; ? = inconclusive; . = no result given; [ ] = remark or other dose. Calls come from the whole dose curve; as a rule, active = well fitted activation curve with a large enough effect; inconclusive = small, poorly fitted or top-dose-only effect; inactive = no such curve, though single readings can be large or run the other way.

SMILES	MCF10A rereplic	SW480 rereplic	Mito fusion act	A-T KAP1 phos	a7 integrin act
COc1ccc(NC(=O)CNS(=O)(=O)c2ccc(Cl)cc2)cc1OC	-	18µM	-	-	-
CCN1CCCC1CN(Cc1cc2ccc(C)cc2[nH]c1=O)C(=S)Nc1ccc(OC)cc1 (stereo not given)	?	?	-	-	-
Cn1c(-c2ccccc2)nc2cnccc21	-	-	-	20µM	-
O=C(c1ccc2nc(-c3ccco3)c(-c3ccco3)nc2c1)N1CCN(c2ccccc2)CC1	16µM	?	-	-	-
Cc1ccc(C2NC(=O)c3ccccc3N2)c(C)c1 (stereo not given)	6.5µM	?	.	.	-
CC(=O)c1ccc(Nc2ccc(-c3ccccc3C)nn2)cc1	26µM	-	-	-	-
Cn1c(CN2CCCCC2)nc2cc(NC(=O)c3ccc(Cl)cc3)ccc21	23µM	?	-	-	-
COc1ccc(N=C2C(=O)N3c4c(cccc42)C(C)=CC3(C)C)cc1	21µM	21µM	-	-	-
CCCOc1c(OC)cccc1C1CC(=O)Nc2cc3c(cc21)OCO3 (stereo not given)	5.8µM	16µM	-	-	-
O=C(CNC(=O)c1ccccc1O)N/N=C/c1cc(Br)ccc1OC(=O)/C=C/c1ccco1	-	?	-	-	-
Nc1ccc2cc3ccc(N)cc3nc2c1	-	-	.	.	.
CC(=O)N1c2ccc(S(=O)(=O)N3CCC(C(=O)Nc4cccc(C(F)(F)F)c4)CC3)cc2CC1C (stereo not given)	?	?	-	-	-
c1ccc(-c2sc3ccccc3c2-c2ccc(OCCN3CCCC3)cc2)cc1	-	4.6µM	.	-	-
O=C(COC(=O)CN1C(=O)NC2(CCCCC2)C1=O)Nc1cc(F)ccc1F	-	-	.	-	-
O=C1CSC(c2cn(-c3ccccc3)nc2-c2ccccc2)N1Cc1ccco1 (stereo not given)	20.6µM	-	?	-	-
O=c1c(Cc2c(F)cccc2Cl)c(O)ccn1Cc1ccc(F)cc1	-	-	-	-	-
O=C(N/N=C/c1cc([N+](=O)[O-])ccc1O)c1cccc2cc[nH]c12	?	7.31µM	-	-	-
CCN1c2ccccc2N(C)C1(C)c1ccccc1 (stereo not given)	?	12µM	-	-	-
COc1cccc(C(=O)Nc2cccc3ccccc23)c1	-	-	-	-	-
O=C(Nc1ccc(Br)cc1)Nc1cnccn1	-	-	-	-	-
COc1cccc(C(=O)NCCC2=CCCCC2)c1	-	-	-	-	-
CON1C(=O)C(=O)N(OC)C(C)(C)C1(C)C	-	-	-	-	-
CN(CCC#N)C(=O)COC(=O)c1c2c(nc3ccccc13)/C(=C/c1ccco1)CC2	?	11.6µM	-	-	-
Cc1cc(C(=O)COC(=O)c2ccc(NC(=O)CC#N)cc2)c(C)n1CC(F)(F)F	.	.	.	.	-
Cc1ccc(CSc2nc3ccccc3cc2C=O)cc1	20.6µM	2.59µM	-	-	-
SMILES	MCF10A rereplic	SW480 rereplic	Mito fusion act	A-T KAP1 phos	a7 integrin act
CN(C)CCCn1c2c3ccccc3ccc2c2oc(=O)c3ccccc3c21	3.7µM	18µM	.	.	-
COc1ccc(CCNC(=O)c2oc(=O)c3ccccc3c2-c2ccccc2)cc1OC	.	.	-	.	.
CN1C(=O)N(C)C2(c3ccccc3)NC(=O)NC12c1ccccc1 (stereo not given)	-	-	-	-	-
CCCCC1CC(C)(C(=O)CSc2nc3ccccc3s2)OC1=O (stereo not given)	-	-	-	-	-
O=C(Nc1ccc([N+](=O)[O-])cc1)C(c1ccccc1)c1ccccc1	.	.	.	.	-
COc1ccccc1OCC(=O)Nc1ccc(NC(=O)COc2ccccc2OC)cc1	-	-	-	-	-
CCN1C(=O)c2cccc3c(S(=O)(=O)NCc4ccco4)ccc1c23	11.6µM	?	-	-	-[7.66 µM]
O=C(c1cccc(Cl)c1)N1CCC(=O)N(C(COCc2cccc(Cl)c2)Cc2ccccc2)CC1 (stereo not given)	?	?	?	-	-
O=C(Nc1nccs1)C1Cc2ccccc2CN1S(=O)(=O)c1ccc(F)cc1 (stereo not given)	-[0.0737 µM]	4.1µM	-	-	-
COc1ccccc1/C=C/C(=O)c1ccccc1	26µM	?	-	-	-
N#CC1=C2SCC(O)(c3ccccc3)N2C(=O)CC1c1cccs1 (stereo not given)	1.3µM	7.31µM	-	-	-[7.66 µM]
COc1cc(N)c(Cl)cc1C(=O)OCC(=O)N(C)C1CCCCC1	-	-	-	-	-
CN(Cc1ccccc1)C(=O)CN1CCN(S(=O)(=O)c2ccccc2F)CC1	.	.	.	.	-
Cc1cccn2c(=O)c3cc(C(=O)NCc4ccco4)c(=N)n(CCc4ccccc4)c3nc12	2.9µM	18µM	-	-	-
COc1ccc2[nH]c(=O)c(CN(CC3CCCO3)C(=S)Nc3ccccc3)cc2c1 (stereo not given)	-	-	-	-	-
COc1ccc(/C=C/C(=O)NC(=S)NCc2ccccc2)cc1OC	-	23µM	-	-	-
CCc1cccc(CC)c1NC(=O)/C(C#N)=C/c1ccccc1C(F)(F)F	12µM	-	-	-	-
CC[C@]12c3[nH]c4ccc(Cl)cc4c3CCN1C(=O)[C@@H](CC(=O)NC/C=C(\C)CCC=C(C)C)C[C@@H]2C(=O)N1CCN(C(=O)c2ccco2)CC1	?	-	.	-	-
O=C(Nc1ccc(OC(F)(F)F)cc1)C1CC(=O)N(Cc2ccco2)C1 (stereo not given)	-	-	-	-	-
NS(=O)(=O)c1ccc(CCNC(=O)Cc2ccc(Cl)cc2)cc1	?	-	-	-	-
COc1ccc(-c2oc3ccc(N4CCOCC4)cc3c2C#Cc2ccc(N)cc2)cc1	5.8µM	?	.	.	-
CNC(=O)c1nnsc1S(=O)c1ccc(Cl)cc1 (stereo not given)	2.3µM	?	-	-	-
CCN(C(=O)COc1ccc(N(C)S(=O)(=O)c2ccc(NC(C)=O)cc2)cc1)C1CCCCC1	?	-	.	-	-
Cc1cc(S(=O)(=O)NCc2cccnc2)ccc1-n1cnnn1	18µM	?	-	-	-
Cc1nc(Nc2ccccc2Cl)sc1C(=O)Nc1ccccc1	?	-	15.8µM	-	-
C[C@@]12C(=O)Nc3cc(F)ccc3C(=O)N1[C@H]1c3ccccc3OC[C@@H]1[C@@H]2c1ccccc1	-	-	?	-	-
Cc1nc(NC(=O)c2ccccc2)sc1Cc1ccc2c(c1)OCO2	?	26µM	-	-	-
COC(=O)Cn1c(=NC(=O)CSC(C)=O)sc2ccccc21	-	-	-	-	-
CCOc1ccc2nc(NCCCNS(=O)(=O)c3ccc(F)cc3)c(C#N)cc2c1	2.1µM	?	.	.	?
O=C(CN1C(=O)c2ccccc2S1(=O)=O)N1CCN(c2ccc(F)cc2)CC1	-	-	-	-	-
